# D1 agonist: Allosteric Agonists of the Human D1 Dopamine Receptor: qHTS. D(1A) dopamine receptor (Homo sapiens), P21728. HEK293 T-REx D1 cells, calcium flux, agonist mode. 1% of 360,000 active. activation, % at 2 µM. AID 504660, 2011; further: 0% is about no effect
# Target sequence (P21728 whole entry, looked up): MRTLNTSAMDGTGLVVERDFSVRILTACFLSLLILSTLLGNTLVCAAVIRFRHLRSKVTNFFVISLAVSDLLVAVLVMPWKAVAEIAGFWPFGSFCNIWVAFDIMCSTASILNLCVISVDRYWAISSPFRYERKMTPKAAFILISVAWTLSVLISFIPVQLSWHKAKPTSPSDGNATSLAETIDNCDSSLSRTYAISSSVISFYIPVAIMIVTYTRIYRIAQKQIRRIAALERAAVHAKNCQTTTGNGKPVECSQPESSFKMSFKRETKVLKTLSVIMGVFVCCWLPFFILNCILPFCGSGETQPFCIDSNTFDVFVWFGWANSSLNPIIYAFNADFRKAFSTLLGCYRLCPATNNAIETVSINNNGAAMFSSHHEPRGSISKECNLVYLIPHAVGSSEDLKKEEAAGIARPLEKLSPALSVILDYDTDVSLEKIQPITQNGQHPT
#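 Agonism was scored from calcium flux recorded over 180 s (1 read/s) after pintool compound addition, following a 10-cycle baseline. Cells were inducible force-coupled HEK293 TREx D1, plated overnight at 30 C and loaded with no-wash calcium dye.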
# TRHR agonist: qHTS for Small Molecule Agonists and Allosteric Enhancers of Human TRH Receptor: Primary Screen for Agonists; Thyrotropin-releasing hormone receptor (Homo sapiens), P34981; TRHR cells, calcium flux fluo-8, FDSS agonist mode; activation, % at 2 µM; 0.18% of 360,000 active; AID 493084, 2011; further: 0% is about no effect
#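 TRHR-expressing cells loaded with fluo-8 calcium dye; 23 nL library compound pin-transferred, kinetic FDSS fluorescence (Ex 480/Em 530) recorded about 180 s for agonist-induced calcium release, before a 10 nM TRH EC20 addition for potentiator mode.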
# TRHR PAM: qHTS for Small Molecule Agonists and Allosteric Enhancers of Human TRH Receptor: Primary Screen for Enhancers. 0.66% of 360,000 active. enhancement, % at 2 µM. TRHR cells, fluo-8 calcium fluorescence, EC20 TRH enhancement. Thyrotropin-releasing hormone receptor (Homo sapiens), P34981. AID 493056, 2011; in the data active means enhancement above about 30%; further: 0% is about no effect
#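 Enhancer read-out: after compound pinning and an initial kinetic agonist-mode read, an EC20 of TRH (10 nM final) was injected and fluo-8 calcium signal (Ex 480/Em 530) followed at 1 s/cycle for 100 cycles in TRHR-expressing cells.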
# D1 PAM: Potentiators of Human D1 Dopamine Receptor: qHTS | D(1A) dopamine receptor (Homo sapiens), P21728 | HEK293 TREx D1 cells, calcium flux, dopamine EC20 potentiation | potentiation, % at 10 µM | 0.036% of 360,000 active | AID 504651, 2011; in the data active means potentiation above about 30%; further: 0% is about no effect
# D1 antag: Antagonist of Human D 1 Dopamine Receptor: qHTS. D(1A) dopamine receptor (Homo sapiens), P21728. HEK293 TREx D1 cells, calcium flux, dopamine EC80; hits give low values. activity change, negative = inhibition, % at 10 µM. 3.2% of 360,000 active. AID 504652, 2011; in the data active means activity change below about -30%; further: on the % scale 0 is the no-effect control and ±100 the full control effect
#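 Calcium flux readout: force-coupled, inducible Hek293 Trex D1 line, cells induced overnight at 30 C with tetracycline, dye-loaded 30–90 min at RT. Antagonism scored against EC80 dopamine challenge given 180 s after compound.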
# An asterisk follows results filed as active; x = no result given. A selection: hits, their analogues and other compounds. The true share with any hit is near 4.6%. Unless noted, no stated cut-off is given here; in the data, active means activation above about 30%; inactive means the rest.
SMILES,D1 agonist,TRHR agonist,TRHR PAM,D1 PAM,D1 antag
Cc1ccc(S(=O)(=O)N2CCOCC2)cc1C(=O)OCCOc1cccc(Cl)c1,30.6*,-0.5,9.7,2.4,-14.6
COc1cc(Cl)c(C)cc1NC(=O)Cn1cnc2sc(C)c(S(=O)(=O)N3CCCCC3)c2c1=O,2.3,0.4,0.1,-0.8,-4.3
CCOc1cc(CNCCSc2nnnn2C)ccc1OCc1ccc(Cl)cc1Cl,12.6,-0.1,0.6,-3.6,3.9
COc1ccc(C(=O)COC(=O)Cn2c(C)csc2=O)c(OC)c1,10.8,-0.3,10.1,-1.5,-33.3*
Cc1ccc(S(=O)(=O)CCC(=O)Nc2ccc(OC(F)(F)F)cc2)cc1,3.5,-0.3,15.5,-0.3,-6.1
O=C(N/N=C1/CCSC1)c1cc(Br)ccc1O,14.3,0.6,2.4,-9.3,-39.7*
O=C(Nc1ccc(S(=O)(=O)N2CCCCCC2)cc1)c1ccco1,2.4,0.3,1.3,2.2,-5.0
COc1ccc(S(N)(=O)=O)cc1C(=O)NCCCN1CCN(c2cccc(Cl)c2)CC1,2.3,-0.4,0.0,-6.8,-50.6*
N#Cc1ccc(COc2ccc(CCO)cc2-n2nc3ccccc3n2)cc1,9.3,-0.7,15.7,-4.8,-23.6
c1ccc(Cn2nnc3c(N4CCC5(CC4)OCCO5)ncnc32)cc1,-2.0,-0.1,-2.2,-6.7,-3.7
C=CC[n+]1c(-c2ccc(C)cc2)csc1Nc1ccc(NC(C)=O)cc1,4.7,-0.1,-0.7,-14.5,-46.9*
COc1ccc(C2C(C(C)=O)=C(C)N=c3s/c(=C\c4cc(C)n(C)c4C)c(=O)n32)c(OC)c1 (configuration not stated),121.3*,53.4*,9.6,-6.5,-12.7
O=C1NC(=O)C(CC(=O)N(Cc2ccco2)C2(C(=O)NC3CCCC3)CCCCC2)N1 (configuration not stated),2.2,-0.5,33.3*,-2.2,-10.3
CCC(C)c1ccc(C(C)NC(=S)NCc2ccc(F)cc2)cc1 (configuration not stated),21.1,3.4,-0.3,-3.9,-14.0
O=C(Nc1ccc2ccccc2n1)c1ccc(Cl)cc1,9.6,-2.0,4.4,0.7,-21.5
CCc1nc(N2CCC3(CC2)OCCO3)c2nnn(Cc3ccccc3)c2n1,2.3,0.6,37.1*,2.2,-10.7
COc1ccc(-c2cc(=O)[nH]c(=S)[nH]2)cc1,2.0,0.4,3.6,-8.7,-18.5
Cc1cccc(N2CCN(S(=O)(=O)c3csc(C(N)=O)c3)CC2)c1C,13.2,-0.9,-0.6,-1.6,-10.1
COc1ccc(C(C)NC(=O)c2ccccc2)cc1 (configuration not stated),3.2,-0.3,0.8,-3.9,6.2
COc1ccc2c(c1)C1(C)CC(C)(C)N2C(=O)N1c1ccccc1 (configuration not stated),55.8*,-0.3,19.3,8.3,-4.3
S=C(NCCc1ccccc1)Nc1ccc(Br)cc1,15.4,-0.7,1.4,-9.8,-51.5*
COc1ccc([C@]23Cc4ccccc4C(O2)c2c(cc(-c4ccccc4)oc2=O)O3)cc1,1.0,1.8,-6.7,-3.0,-21.3
COC(=O)c1c(C)[nH]c(C=Nc2ccc(OC)cc2)c1C,0.2,0.2,37.8*,-0.1,3.9
COc1ccc(NC(=O)Nc2sc(NS(=O)(=O)c3ccccc3)nc2C)cc1,4.0,-0.9,1.5,-3.5,-38.8*
C1=C(c2ccc(-c3ccccc3)cc2)Nc2ncnn2C1c1ccco1 (configuration not stated),61.4*,30.3*,12.6,1.6,7.9
COc1ccc(CCNC(=S)Nc2ccccc2)cc1,7.0,-2.3,0.2,-13.8,-36.1*
CC1CCc2nc3ncn(Cc4ccccc4C#N)c(=O)c3cc2C1 (configuration not stated),1.7,0.2,1.8,3.8,-5.5

# Screens from PubChem BioAssay.
